According to PubChem BioAssay (NCATS):
Results filed as inconclusive are left out. A call without a number means that no potency is given here. Active and inactive are the calls of the source. Calls follow the shape of the dose curve; as a rule, active = well fitted cell-killing curve with a large enough effect; inconclusive = small, poorly fitted or top-dose-only effect; inactive = flat fitted curve, though single readings scatter.

assay: qHTS of pediatric cancer cell lines to identify multiple opportunities for drug repurposing: Primary screen for TC32 cells (AID 1347089); settings: TC32 Ewing sarcoma viability, CellTiter-Glo luminescence, 48 h; series mostly up to 45.8 µM; also: nearly all actives have a fitted effect of over 60% in size
Summary of the method: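 Luminescent ATP read-out (CellTiter-Glo) of metabolically active TC32 cells after 48 h exposure. Concentration-response curves came from 11-point (MIPE, 0.78 nM–46 µM) or 8-point (NPC, 0.59 nM–46 µM) primary titrations; follow-up used 11 points.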
Potency is read from the fitted curve at half-maximal effect.

Structure (SMILES) | Potency
C[N+](C)(C)CCCCCCCCCC[N+](C)(C)C | inactive
CC[N+](C)(C)c1cccc(O)c1 | inactive
CC(N=C(NC#N)Nc1ccncc1)C(C)(C)C (stereo not drawn) | inactive
CSc1ccc(C(=O)c2[nH]c(=O)[nH]c2C)cc1 | inactive
O=C(CCNNC(=O)c1ccncc1)NCc1ccccc1 | inactive
CCCN(CCC)CCc1cccc2c1CC(=O)N2 | inactive
CCCCNc1c(C(=O)OCC)c(C)nc2c1cnn2CC | inactive
CCN(CC)CCCN(c1ccccc1)C1Cc2ccccc2C1 | inactive
COc1ccc(CCN(C)CCCC(C#N)(c2cc(OC)c(OC)c(OC)c2)C(C)C)cc1OC (stereo not drawn) | inactive
c1ccc2c(c1)CCCC2C1=NCCN1 (stereo not drawn) | inactive
C[C@]12CCC(=O)C=C1CC[C@@H]1[C@@H]2CC[C@@]2(C)[C@H]1CC[C@]2(O)C(=O)CO | inactive
C[C@]12CC[C@@H]3c4ccc(O)cc4C[C@@H](CCCCCCCCCS(=O)CCCC(F)(F)C(F)(F)F)[C@H]3[C@@H]1CC[C@@H]2O (stereo partly drawn) | inactive
CCCCCCCC/C=C\CCCCCCCC(=O)NCc1ccc(O)c(OC)c1 | inactive
CC(C)[N+](C)(CCOC(=O)C1c2ccccc2Oc2ccccc21)C(C)C | inactive
CN(C)CCCN1c2ccccc2Sc2ccccc21 | inactive
NC1=NCC2c3ccccc3Cc3ccccc3N12 (stereo not drawn) | inactive
Cc1nc2c([nH]1)c(=O)n(C)c(=O)n2Cc1ccco1 | inactive
O=C(O)CCCCCCCC(=O)O | inactive
OCCN1CCN(CCCN2c3ccccc3C=Cc3ccccc32)CC1 | inactive
CC(C)(C)NCC(O)c1cc(O)cc(O)c1 (stereo not drawn) | inactive
CN(C)[C@@H]1C(=O)C(C(N)=O)=C(O)[C@@]2(O)C(=O)C3=C(O)c4c(O)ccc(Cl)c4[C@@H](O)[C@H]3C[C@@H]12 | inactive
NC(N)=NC(=O)Cc1c(Cl)cccc1Cl | inactive
C[n+]1cc2c3c(ccc2c2ccc4cc5c(cc4c21)OCO5)OCO3 | 3.25 µM (active)
CN(C)CC[C@@H](c1ccc(Br)cc1)c1ccccn1 | inactive
CC(=O)Nc1nnc(S(N)(=O)=O)s1 | inactive
Fc1ccc(C(c2ccc(F)cc2)N2CCN(C/C=C/c3ccccc3)CC2)cc1 | inactive
CC(=O)OCC1=C(C(=O)O)N2C(=O)[C@@H](NC(=O)Cc3cccs3)[C@H]2SC1 | inactive
Cc1ccc(S(=O)(=O)NC(=O)NN2CCCCCC2)cc1 | inactive
NC/C=C/C(=O)O | inactive

assay: qHTS of pediatric cancer cell lines to identify multiple opportunities for drug repurposing: Primary screen for DAOY cells (AID 1347090); settings: DAOY medulloblastoma viability, CellTiter-Glo luminescence, 48 h; series mostly up to 46 µM; also: nearly all actives have a fitted effect of over 55% in size
Summary of the method: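 Viability measured as metabolically active cells via CellTiter-Glo luminescence following 48 hours of compound exposure, 11-point dilutions in confirmatory testing. 500-1,000 cells/well plated 5 hours before dosing; controls were DMSO and 2.3 µM bortezomib.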

Structure (SMILES) | Potency
Cc1ccc(/C(=C\CN2CCCC2)c2ccccn2)cc1 | inactive
C[N+](C)(C)CCCCCCCCCC[N+](C)(C)C | inactive
CC[N+](C)(C)c1cccc(O)c1 | inactive
CC(N=C(NC#N)Nc1ccncc1)C(C)(C)C (stereo not drawn) | inactive
CSc1ccc(C(=O)c2[nH]c(=O)[nH]c2C)cc1 | inactive
O=C(CCNNC(=O)c1ccncc1)NCc1ccccc1 | inactive
CCCN(CCC)CCc1cccc2c1CC(=O)N2 | inactive
CCCCNc1c(C(=O)OCC)c(C)nc2c1cnn2CC | inactive
COCC(=O)O[C@]1(CCN(C)CCCc2nc3ccccc3[nH]2)CCc2cc(F)ccc2[C@@H]1C(C)C | inactive
CCN(CC)CC(=O)Nc1c(C)cccc1C | inactive
CCN(CC)CCCN(c1ccccc1)C1Cc2ccccc2C1 | inactive
CN=C(NC#N)NCCSCc1nc[nH]c1C | inactive
COc1ccc(CCN(C)CCCC(C#N)(c2cc(OC)c(OC)c(OC)c2)C(C)C)cc1OC (stereo not drawn) | inactive
O=c1[nH]c(=O)n([C@H]2C[C@H](O)[C@@H](CO)O2)cc1Br | inactive
c1ccc2c(c1)CCCC2C1=NCCN1 (stereo not drawn) | inactive
C[C@]12CCC(=O)C=C1CC[C@@H]1[C@@H]2CC[C@@]2(C)[C@H]1CC[C@]2(O)C(=O)CO | inactive
C[C@]12CC[C@@H]3c4ccc(O)cc4C[C@@H](CCCCCCCCCS(=O)CCCC(F)(F)C(F)(F)F)[C@H]3[C@@H]1CC[C@@H]2O (stereo partly drawn) | inactive

Structure (SMILES) | Potency
CCCCCCCC/C=C\CCCCCCCC(=O)NCc1ccc(O)c(OC)c1 | inactive
CC(C)[N+](C)(CCOC(=O)C1c2ccccc2Oc2ccccc21)C(C)C | inactive
CN(C)CCCN1c2ccccc2Sc2ccccc21 | inactive
NC1=NCC2c3ccccc3Cc3ccccc3N12 (stereo not drawn) | inactive
Cc1nc2c([nH]1)c(=O)n(C)c(=O)n2Cc1ccco1 | inactive
O=C(O)CCCCCCCC(=O)O | inactive
OCCN1CCN(CCCN2c3ccccc3C=Cc3ccccc32)CC1 | inactive
CC(C)(C)NCC(O)c1cc(O)cc(O)c1 (stereo not drawn) | inactive
CN(C)[C@@H]1C(=O)C(C(N)=O)=C(O)[C@@]2(O)C(=O)C3=C(O)c4c(O)ccc(Cl)c4[C@@H](O)[C@H]3C[C@@H]12 | inactive
NC(N)=NC(=O)Cc1c(Cl)cccc1Cl | inactive
C[n+]1cc2c3c(ccc2c2ccc4cc5c(cc4c21)OCO5)OCO3 | 2.31 µM (active)
CN(C)CC[C@@H](c1ccc(Br)cc1)c1ccccn1 | inactive
CC(=O)Nc1nnc(S(N)(=O)=O)s1 | inactive
Fc1ccc(C(c2ccc(F)cc2)N2CCN(C/C=C/c3ccccc3)CC2)cc1 | inactive
CC(=O)OCC1=C(C(=O)O)N2C(=O)[C@@H](NC(=O)Cc3cccs3)[C@H]2SC1 | inactive
Cc1ccc(S(=O)(=O)NC(=O)NN2CCCCCC2)cc1 | inactive
NC/C=C/C(=O)O | inactive
